From PubChem BioAssay (NCI) come the findings set out here.

Among the test systems are SK-MEL-2 melanoma; EKVX NSCLC; SN12C renal; UO-31 renal; TK-10 renal; ACHN renal; A498 renal; CCRF-CEM leukemia; MOLT-4 leukemia; SR leukemia.
Experiment in all cases: NCI-60 one-dose screen, 48 h (100 = growth as untreated, 0 = no growth, -100 = all killed)
What all share (details): 10 µM unless noted

About 83,000 compounds went through this panel and 20% of them were active in at least one assay; those are over-represented in the sample as a whole.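 Compound tested at a single concentration for 48 hours in 96-well plates; a percent growth value below 10 was scored as active.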 Values without a mark were called inactive. Calls of active or inactive are those of the source.

For the compound `O=C1c2ccccc2C(=O)c2c1oc1c2c(=O)[nH]c2ccccc21`, the growth was 76.9% in the test with SK-MEL-2 melanoma; 27.4% in the test on EKVX NSCLC; 70.4% with SN12C renal; 60.4% in the test with UO-31 renal; 97.5% with TK-10 renal; 65.7% with ACHN renal. Besides, the growth is 104% in the test on A498 renal, 20.7% in the test on CCRF-CEM leukemia, 5.55% (active) in the test with MOLT-4 leukemia and 43.8% in the test with SR leukemia.
On to `COc1ccc(-c2[nH]c3ccccc3c2C=C(C#N)C#N)cc1`, for which the growth in the test with SK-MEL-2 melanoma was -14.5% (active); with EKVX NSCLC it was 12.4%; in the test on SN12C renal, 44.6%; in the test on UO-31 renal, 59.1%; in the test with TK-10 renal it was 35.5%; in the test with ACHN renal, 43%. Also, the growth in the test on A498 renal was -7.34% (active); in the test with CCRF-CEM leukemia, -5.77% (active); in the test with MOLT-4 leukemia, -14.2% (active); with SR leukemia it was -27.8% (active).
Turning to `COc1ccc2oc(=O)cc(-c3nc4ccc(N)cc4[nH]3)c2c1`, the growth was 89.5% in the test on SK-MEL-2 melanoma; 82.2% with EKVX NSCLC; 92.4% in the test on SN12C renal; 44.9% in the test with UO-31 renal; 96.5% with TK-10 renal; 79.9% with ACHN renal. In addition, the growth is 61.5% with A498 renal, 108% with CCRF-CEM leukemia, 73.4% in the test with MOLT-4 leukemia and 76.1% in the test with SR leukemia.
Turning to `COc1ccccc1-c1ccc2nc(NC(=O)Nc3cc(C(F)(F)F)cc(C(F)(F)F)c3)sc2c1`, the growth with SK-MEL-2 melanoma is -14.1% (active); in the test on EKVX NSCLC, 10.7%; in the test with SN12C renal, 13%; in the test with UO-31 renal, 13.1%; with TK-10 renal it was 9.11% (active); with ACHN renal, 8.64% (active). Moreover, the growth in the test on A498 renal was -26.7% (active); with CCRF-CEM leukemia, 0.889% (active); in the test with MOLT-4 leukemia, -15.7% (active); in the test on SR leukemia it was -23.8% (active).
Consider `COc1ccccc1N1CCN(CCCOc2ccc(C(=O)/C=C3/C(=O)Nc4ccccc43)cc2)CC1`, for which the growth was 72.2% with SK-MEL-2 melanoma; 53.5% in the test on EKVX NSCLC; 69.7% with SN12C renal; 44.5% in the test on UO-31 renal; 87.1% in the test with TK-10 renal; 74.2% with ACHN renal. Also, the growth is 88.6% in the test with A498 renal, 15.6% in the test with CCRF-CEM leukemia, 18.6% in the test with MOLT-4 leukemia and 19.8% in the test with SR leukemia.
On to `Cc1nnc(/N=C2\NC(=O)/C(=C/c3ccc(N(C)C)cc3)S2)s1`, for which the growth in the test with SK-MEL-2 melanoma is 83.1%; in the test on EKVX NSCLC, 82.8%; in the test on SN12C renal, 83.8%; with UO-31 renal, 70.6%; in the test with TK-10 renal it was 87.3%; in the test with ACHN renal, 71.8%. Besides, the growth is 67% in the test on A498 renal, 62.6% in the test with CCRF-CEM leukemia, 80.8% with MOLT-4 leukemia and 44.2% in the test with SR leukemia.
Consider `O=C(/C(=C\c1c(-c2ccccc2)[nH]c2ccccc12)S(=O)(=O)c1ccccc1)c1ccccc1`, for which the growth is 35.8% in the test on SK-MEL-2 melanoma; 28.7% with EKVX NSCLC; 82% in the test with SN12C renal; 60.9% in the test with UO-31 renal; 78.2% in the test with TK-10 renal; 48.7% in the test on ACHN renal. Moreover, the growth in the test on A498 renal was 54.3%; in the test with CCRF-CEM leukemia, 21%; in the test with MOLT-4 leukemia, 3.71% (active); in the test on SR leukemia, 15.1%.
On to `CCCCc1nc(Cl)c(C2CC(c3ccc(Cl)cc3)=NN2c2cc(Cl)cc(Cl)c2)[nH]1` (stereo not given), for which the growth in the test with SK-MEL-2 melanoma was 96%; in the test with EKVX NSCLC, 57.8%; with SN12C renal, 45.4%; in the test with UO-31 renal it was 52.7%; in the test on TK-10 renal, 94.2%; in the test on ACHN renal, 14.2%. For the same compound, the growth in the test with A498 renal was 84%; in the test on CCRF-CEM leukemia it was 51.6%; in the test with MOLT-4 leukemia it was 24.6%; in the test with SR leukemia, 61.8%.
For the compound `C=C(C)[C@@H]1CC[C@]2(C(N)=O)CC[C@]3(C)[C@H](CC[C@@H]4[C@@]5(C)CCCNC(C)(C)[C@@H]5CC[C@]43C)[C@@H]12`, the growth in the test on SK-MEL-2 melanoma is 105%; in the test on EKVX NSCLC, 87.5%; in the test with SN12C renal it was 77.7%; with UO-31 renal it was 84.4%; with TK-10 renal, 107%; with ACHN renal, 88.9%. The growth in the test on A498 renal was 99%; in the test on CCRF-CEM leukemia, 52.5%; with MOLT-4 leukemia, 48.9%; in the test with SR leukemia, 3% (active).
In the case of `O=CN1N=C(c2ccc3c(c2)OCO3)CC1c1cccc(Nc2ccnc3cc(C(F)(F)F)ccc23)c1` (stereo not given), the growth in the test with SK-MEL-2 melanoma was 76.1%; in the test on EKVX NSCLC, 75.2%; in the test on SN12C renal, 88.9%; in the test on UO-31 renal, 63.7%; in the test on TK-10 renal, 76.9%; in the test on ACHN renal, 85.8%. Further, the growth with A498 renal is 72.5%; with CCRF-CEM leukemia it was 66.5%; with MOLT-4 leukemia, 53.4%; in the test on SR leukemia, 29.9%.
Turning to `CC(=O)Oc1c2c(nc3c1c1ccccc1n3Cc1ccccc1)-c1ccccc1C2`, the growth in the test with SK-MEL-2 melanoma is 71.4%; in the test with EKVX NSCLC it was 80.8%; in the test on SN12C renal it was 85.8%; in the test on UO-31 renal it was 58.2%; with TK-10 renal it was 114%; in the test with ACHN renal, 85.7%. Also, the growth with A498 renal was 82%; with CCRF-CEM leukemia it was 91.5%; in the test with MOLT-4 leukemia, 72.6%; with SR leukemia, 86.2%.
For `O=C1CC(c2ccc(O)c(O)c2)Oc2cc(O)c([C@@H]3O[C@H](CO)[C@@H](O)[C@H](O)[C@H]3O)c(O)c21` (stereo not given in full), the growth in the test on SK-MEL-2 melanoma is 104%; with EKVX NSCLC it was 99.5%; in the test with SN12C renal, 98.7%; in the test with UO-31 renal, 103%; in the test on TK-10 renal it was 106%; with ACHN renal it was 102%. Moreover, the growth in the test with A498 renal is 108%; with CCRF-CEM leukemia, 97.3%; in the test with MOLT-4 leukemia, 100%; in the test on SR leukemia it was 98.6%.
On to `COc1cc2nc3c(=O)n(CCN(C)C)cnn3c(=O)c2cc1OC`, for which the growth in the test with SK-MEL-2 melanoma was 101%; in the test on EKVX NSCLC, 95.7%; in the test on SN12C renal it was 104%; in the test with UO-31 renal it was 89.6%; with TK-10 renal, 103%; in the test with ACHN renal it was 105%. In addition, the growth in the test on A498 renal was 92.7%; in the test with CCRF-CEM leukemia it was 146%; with MOLT-4 leukemia it was 104%; in the test on SR leukemia it was 105%.
